Among the data in PubChem BioAssay (Tox21) are outcome and Potency values, retold here.

Experiment [1] can be described thus: qHTS assay to test for compound auto fluorescence at 460 nm (blue) in HEK293 cell free culture (AID 720681). A digest of the protocol:
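Compounds were added to cell-free DMEM with 10% FBS and fluorescence read directly. The blue channel used 405 nm excitation and 460 nm emission, with triamterene as the reference fluorophore.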
In general terms: Quantitative high-throughput screening tests each substance at several concentrations.

Experiment [2] can be described thus: qHTS assay to test for compound auto fluorescence at 535 nm (green) in HEK293 cell free culture (AID 720682). The method, boiled down:
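Fluorescein serves as the green reference fluorophore; each compound's intrinsic emission at 535 nm (excitation 485 nm) is reported as an equivalent amount of that dye, measured in serum-containing DMEM without cells.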

Experiment [3] in a line: qHTS assay to test for compound auto fluorescence at 590 nm (red) in HEK293 cell free culture (AID 720683). A digest of the protocol: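 Cell-free wells of DMEM with 10% FBS received compound, and intrinsic fluorescence was read at excitation/emission 540/590 nm. Values expressed as equivalence to Rose Bengal sodium.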
Experiment [4] is described as follows: qHTS assay to test for compound auto fluorescence at 590 nm (red) in HepG2 cell free culture (AID 720684). The method, boiled down:
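Auto fluorescence equivalency versus Rose Bengal sodium, red channel Ex/Em 540/590 nm; compounds in cell-free MEM/10% FBS; DMSO vehicle control.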

Experiment [5] is described as follows: qHTS assay to test for compound auto fluorescence at 460 nm (blue) in HepG2 cell free culture (AID 720685). The method, boiled down: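 Cell-free plates of MEM plus 10% FBS received 23 nL compound or DMSO vehicle; blue-channel (405/460 nm) intensity scored against triamterene as reference fluorophore.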
Experiment [6] can be described thus: qHTS assay to test for compound auto fluorescence at 535 nm (green) in HepG2 cell free culture (AID 720686).
For experiment [7], the target named is Glucocorticoid receptor (Homo sapiens) (UniProt P04150). Kind of experiment: qHTS assay to identify small molecule agonists of the glucocorticoid receptor (GR) signaling pathway (AID 720691; active = well fitted activation curve with a large enough effect in the signal ratio in the repeat runs, not every such curve was filed as active; the % refers to the signal ratio; also: potency is read from the fitted curve at half-maximal effect). A digest of the protocol:
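A HeLa cervical cancer line expressing GR and a glucocorticoid response element-driven beta-lactamase gene is treated with compounds for 18 h; LiveBLAzer B/G FRET substrate is then applied and fluorescence read.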

Experiment [8] is described as follows: qHTS assay to test for compound auto fluorescence at 460 nm (blue) in HepG2 cells (AID 720687). A digest of the protocol:
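HepG2 cells in MEM with 10% FBS, attached overnight at 37 C, were exposed to compound or DMSO for 1 hr at 37 C, 5% CO2. Blue fluorescence was read at 405/460 nm, with triamterene as reference fluorophore.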

Experiment [9] has as its target Glucocorticoid receptor (Homo sapiens) (UniProt P04150). Kind of experiment: qHTS assay to identify small molecule antagonists of the glucocorticoid receptor (GR) signaling pathway (AID 720692; active = well fitted inhibition curve with a large enough effect in the signal ratio in the repeat runs, not every such curve was filed as active; the % refers to the signal ratio). The method, boiled down: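 GRE-bla HeLa line, dex-stimulated (5 nM final). Compound exposure 18 h, 37 C. Beta-lactamase FRET read after 2 h RT substrate.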

Results filed as inconclusive are left out. Calls of active or inactive are those of the source. Unless noted, calls follow the shape of the dose curve; as a rule, active = well fitted curve in the direction sought with a large enough effect in the repeat runs; inconclusive = weak or mixed curves; inactive = flat fitted curve, though single readings scatter.

Sequence of Glucocorticoid receptor (Homo sapiens) (P04150 whole entry, looked up): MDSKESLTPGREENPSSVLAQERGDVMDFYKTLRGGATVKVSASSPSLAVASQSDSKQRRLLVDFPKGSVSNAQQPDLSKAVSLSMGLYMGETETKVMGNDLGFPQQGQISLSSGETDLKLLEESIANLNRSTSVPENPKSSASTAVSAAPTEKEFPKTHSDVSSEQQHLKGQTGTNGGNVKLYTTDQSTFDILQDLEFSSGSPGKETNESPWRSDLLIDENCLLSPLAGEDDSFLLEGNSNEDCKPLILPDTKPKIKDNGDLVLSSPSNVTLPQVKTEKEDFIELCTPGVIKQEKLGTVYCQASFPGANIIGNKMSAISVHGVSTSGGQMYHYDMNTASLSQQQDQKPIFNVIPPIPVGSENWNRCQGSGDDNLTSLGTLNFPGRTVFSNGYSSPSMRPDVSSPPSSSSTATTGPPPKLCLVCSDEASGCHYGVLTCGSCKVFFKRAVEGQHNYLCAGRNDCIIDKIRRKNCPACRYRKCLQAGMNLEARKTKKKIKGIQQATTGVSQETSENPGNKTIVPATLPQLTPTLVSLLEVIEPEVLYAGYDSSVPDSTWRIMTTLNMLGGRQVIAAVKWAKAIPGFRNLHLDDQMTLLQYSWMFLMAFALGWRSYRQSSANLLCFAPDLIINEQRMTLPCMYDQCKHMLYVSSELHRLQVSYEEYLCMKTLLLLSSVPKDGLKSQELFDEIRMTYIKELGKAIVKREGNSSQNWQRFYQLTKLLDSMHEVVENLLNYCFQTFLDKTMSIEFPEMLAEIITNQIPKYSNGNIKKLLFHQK

Take `CCC(=O)OC(C)c1ccccc1` (stereo not given): the call in experiment [1], in experiment [2], in [3], in experiment [4], in [5] and in experiment [6] was inactive. Also, in experiment [7], the Potency result was “inactive”.

In the case of `CCCC(=O)O[C@]1(C(=O)CO)CC[C@H]2[C@@H]3CCC4=CC(=O)CC[C@]4(C)[C@H]3[C@@H](O)C[C@@]21C`, the compound was classed as inactive in [1], in experiment [2], in experiment [3], in experiment [4], in experiment [5] and in experiment [6]. In experiment [8], the outcome was inactive. Further, in experiment [7], the Potency is 0.213 µM (active).

`O=C1CC2CC1C1CCCC21` (stereo not given): the call in experiment [2], in experiment [3], in [4], in experiment [5], in experiment [6] and in [8] was inactive. In [7], the Potency is 54.9 µM (active). The Potency entry in [9] is “inactive”.

Consider `CC(C)(C)c1nnc(NS(=O)(=O)c2ccccc2)s1`, for which the result in [1], in experiment [2], in [3], in [4], in [5] and in [6] was inactive. Further, in experiment [8], the compound was called inactive. Also, the Potency result in [7] and in experiment [9] was “inactive” throughout.

Take `NC(=O)COCCN1CCN(C(c2ccccc2)c2ccc(Cl)cc2)CC1` (stereo not given): the compound was called inactive in experiment [2], in experiment [3], in experiment [4], in experiment [5] and in experiment [6]. The Potency result in experiment [7] and in [9] was “inactive” each time.

With `CCOC(=O)c1cccc(N)c1`, the compound was classed as inactive in [1], in experiment [2], in experiment [3], in experiment [4], in [5] and in experiment [6]. Also, the result in [8] was inactive.

With `CC(C(=O)O)c1ccc(CC2CCCC2=O)cc1` (stereo not given), the compound was called inactive in experiment [1], in [2], in [3], in experiment [4], in [5] and in experiment [6].

As for `CN1C(=O)N(C)C(O)C1O` (stereo not given), the outcome in experiment [2], in [3], in [4], in [5], in experiment [6] and in experiment [8] was inactive. Moreover, the Potency entry in experiment [7] and in experiment [9] was “inactive” each time.

Take `CC1(C)C(O)C(C)(C)C1O` (stereo not given): the compound was called inactive in experiment [1], in experiment [2], in [3], in experiment [4], in experiment [5] and in experiment [6]. The outcome in experiment [8] was inactive. The Potency entry in experiment [7] and in experiment [9] was “inactive” in each case.

Take `NS(=O)(=O)c1ccc(C(=O)O)cc1`: the compound was classed as inactive in [1], in experiment [2], in experiment [3], in [4], in [5] and in experiment [6]. For the same compound, the result in [8] was inactive. The Potency result in experiment [7] and in experiment [9] was “inactive” each time.

Regarding `Brc1c(NC2=NCCN2)ccc2nccnc12`, the result in [1], in experiment [2], in [3], in experiment [5], in experiment [6] and in experiment [8] was inactive. Also, the Potency entry in experiment [7] and in experiment [9] was “inactive” in each case.

With `Cc1cccc(C)c1NC(=O)C(C)N` (stereo not given), the outcome in experiment [1], in experiment [2], in [3], in [4], in [5] and in experiment [6] was inactive. The call in experiment [8] was inactive. Further, the Potency entry in experiment [7] and in experiment [9] was “inactive” each time.

For `COC(=O)CCSCCC(=O)OC`, the call in experiment [1], in experiment [2], in experiment [3], in experiment [4], in experiment [5] and in experiment [6] was inactive. Also, the outcome in [8] was inactive. In addition, the Potency result in [7] was “inactive”.

Consider `O=C(CCCN1CCN(c2ccccn2)CC1)c1ccc(F)cc1`, for which the compound was called inactive in experiment [1], in experiment [2], in experiment [3], in [4], in experiment [5] and in experiment [6]. Further, the compound was called inactive in [8].

As to `O=C1CCCC(=O)C1`, the outcome in experiment [2], in experiment [3], in experiment [4], in [5], in experiment [6] and in experiment [8] was inactive. Also, the Potency entry in experiment [7] and in experiment [9] was “inactive” in each case.

As to `O=C(O)COc1nn(Cc2ccccc2)c2ccccc12`, the result in experiment [1], in [2], in [3], in [4], in experiment [5] and in experiment [6] was inactive. In addition, the compound was classed as inactive in experiment [8]. For the same compound, the Potency entry in [7] and in experiment [9] was “inactive” each time.

With `NS(=O)(=O)c1cc(C(=O)O)cc(N2CCCC2)c1Oc1ccccc1`, the outcome in [1], in experiment [2], in experiment [3], in experiment [4], in experiment [5] and in experiment [6] was inactive. Also, the compound was classed as inactive in experiment [8]. The Potency in [7] was 9.1 µM (active). The Potency result in [9] was “inactive”.

`Nc1ccccc1S(=O)(=O)O`: the result in [1], in experiment [2], in experiment [3], in experiment [5], in experiment [6] and in experiment [8] was inactive.

Consider `CC(C)CNCC(C)C`, for which the compound was called inactive in experiment [1], in experiment [2], in [3], in experiment [5], in [6] and in [8].

`CC(C)(CC(=O)O)C(=O)O`: the call in experiment [1], in [2], in experiment [3], in experiment [4], in experiment [5] and in experiment [6] was inactive. Moreover, in [8], the call was inactive.
